Assay results as given in PubChem BioAssay AID463173 (ICCB-Longwood Screening Facility, Harvard Medical School, 2010).
The campaign covered roughly 52,000 compounds. About 4,300 (8.3%) were called active. The entries come from a sample that favours actives as a whole. Values without a mark were called inactive. Cut-off read from the data, not from the text of the source: active = survival mostly below about 52% (no sharp cut-off); inactive = mostly above about 56%.

What follows are compounds tested on DeltatarO mutant (assay: S. aureus survival, RN4220 and DeltatarO strains – OD600, teichoic acid synthesis inhibitors, primary screen (AID 463173)). Settings: S. aureus RN4220 wild type/DeltatarO growth, OD600, 18 h, stronger effect = lower value, screened at 18.75 µg/mL (by protocol).

Point of comparison: `CCc1ccc(S(=O)(=O)c2nnn3c2nc(NCCNC(C)=O)c2cc(Cl)ccc23)cc1`, survival 74%. Against it:
- CCOC(=O)CSc1nnc(CNc2ccc(C)cc2C)n1-c1ccccc1 — lower, 58%
- CCN1CCN(C(c2cccc(F)c2)c2c(O)cc(C)n(CCOC)c2=O)CC1 (configuration not stated) — lower, 73%
- CN(C)c1ccc(CNC(=O)c2sc3ncccc3c2-n2cccc2)cc1 — higher, 102%
- COc1cc(CNC(=O)c2sc3ncccc3c2-n2cccc2)cc(OC)c1OC — higher, 118%
- Cc1ccc(CCNC(=O)c2sc3ncccc3c2-n2c(C)ccc2C)cc1 — lower, 64%
- COCCNC(=O)c1sc2ncccc2c1-n1c(C)ccc1C — higher, 98%
- Cc1cc(SCC(=O)NCc2ccccc2Cl)nc(=O)[nH]1 — higher, 96%
- CCc1ccc(-c2nc(CS(=O)CC(=O)NCCc3ccc(C)cc3)c(C)o2)cc1 (configuration not stated) — higher, 89%
- CCOc1ccc(C(=O)c2cn(Cc3ccccc3)c3c(F)cc(F)cc3c2=O)cc1 — higher, 78%
- CCc1ccc(NC(=O)Cn2c(=O)c3cc(Cl)ccc3n3nncc23)cc1 — higher, 80%
- CCOc1ccc(CNC(=O)C2CCCN(c3nn4cc(-c5ccc(F)cc5)nc4s3)C2)cc1 (configuration not stated) — lower, 67%
- Cc1ccc(CCNC(=O)c2cc3sccc3n2Cc2ccc(F)cc2)cc1 — higher, 87%
- COCCCNS(=O)(=O)c1cc(-c2onc(C)c2C)ccc1OC — higher, 115%
- Cc1ccc(-c2onc(C)c2C)cc1S(=O)(=O)NCc1cccs1 — higher, 91%
- COc1ccc(-c2onc(C)c2C)cc1S(=O)(=O)NCCc1ccccc1 — higher, 90%
- Cc1ccc(-c2onc(C)c2C)cc1S(=O)(=O)NCc1ccco1 — higher, 87%
- CC(C)NC(=O)Nc1ccc2c(c1)N(C)C(=O)c1ccccc1S2 — higher, 117%
- CCOC(=O)/C(C#N)=C/C1=C(N)CC(C)(C)OC1 — higher, 95%
- Cc1ccc(NC(=O)Cn2c(=O)n(Cc3ccc4c(c3)OCO4)c(=O)c3ccc(C(=O)NC4CCCCC4)cc32)c(C)c1 — higher, 100%
- Cc1ccc(NC(=O)C(C)Sc2nnc(C3CCCCC3)n2C)cc1 (configuration not stated) — higher, 109%
- CCN(C(=O)Cn1nc(Cc2ccncc2)c2ccccc2c1=O)c1cccc(Cl)c1 — higher, 83%
- O=C(NCCc1nc2ccccc2n1Cc1ccc(Cl)cc1)c1ccccc1 — lower, 72%
- Cc1cccc(Cn2c(COc3ccc(Cl)cc3)nc3ccccc32)c1 — lower, 59%
- CC(O)c1nc2ccccc2n1Cc1ccccc1 (configuration not stated) — lower, 57%
- Cc1ccc(Cn2c(CCNC(=O)C(C)C)nc3ccccc32)cc1 — higher, 78%
- Cc1ccc(Cn2c(CNC(=O)c3cccc(C)c3)nc3ccccc32)cc1 — higher, 96%
- CCC(=O)NCc1nc2ccccc2n1Cc1ccccc1 — higher, 122%
- CCn1c(COc2ccc(Cl)cc2Cl)nc2ccccc21 — lower, 57%
- Cc1ccc(CNC(=O)CCCn2c(=O)[nH]c3ccc(Br)cc3c2=O)cc1 — higher, 87%
- Cc1ccc(-c2nnc(SC(C)C)n2-c2ccccc2)cc1 — higher, 100%
- COc1ccccc1C(=O)n1nc(-c2cccnc2)nc1NCc1ccccc1 — lower, 64%
- CCOC(=O)N1CCN(Cc2nc3cc(NC(=O)c4ccc([N+](=O)[O-])cc4)ccc3n2C(C)C)CC1 — higher, 75%
- CC(C)Oc1ccc(CNC(=O)c2ccc3nc(SCc4ccc(F)cc4)n(C)c3c2)cc1 — higher, 101%
- CCS(=O)(=O)N1CCC(C(=O)NCCC(C)C)CC1 — higher, 87%
- CCCCn1c(SCC(=O)Nc2cccc(OC)c2)nc2c(sc3ccccc32)c1=O — higher, 88%
- Cc1nc2nc(CNC(=O)c3cccc(F)c3)nn2c(C)c1CCC(=O)Nc1cccc(Cl)c1 — higher, 110%
- CC1CCCN(S(=O)(=O)c2ccc(N3CCCCS3(=O)=O)cc2)C1 (configuration not stated) — the same, 74%
- CCN(C(=O)c1ccc2c(=O)n3c(nc2c1)CCCCC3)c1cc(C)ccc1C — higher, 89%
- COc1ccc(S(=O)(=O)c2nnn(-c3ccc(C)c(Cl)c3)c2C)cc1 — higher, 99%
- Cc1cccc(Cn2c(CNC(=O)c3ccccc3)nc3ccccc32)c1 — lower, 64%
- COCc1nc2ccccc2n1Cc1cccc(C)c1 — higher, 79%
- Cc1ccc2c(=O)cc(C(=O)Nc3ccc(S(=O)(=O)Nc4nc(C)cc(C)n4)cc3)oc2c1 — higher, 78%
- COCCn1c(SCC(=O)c2ccc(C)cc2)nc2cc(C(=O)NC3CCCC3)ccc2c1=O — higher, 89%
- COc1cccc(C2=NN(C(C)=O)C(c3cn(-c4ccccc4)nc3-c3cccs3)C2)c1 (configuration not stated) — higher, 170%
- Cc1nn2c(=O)cc(COC(=O)COc3ccc(F)cc3)nc2s1 — higher, 94%
- COCCN(Cc1ccco1)C(=O)c1cc2c(=O)[nH]c3ccc(C)cc3c2s1 — lower, 53%
- CCOCCCN(Cc1ccco1)C(=O)c1cc2c(=O)[nH]c3ccc(C)cc3c2s1 — higher, 88%
- CCCn1c2ccccc2c2cnn(CC(=O)N(CCCOC(C)C)Cc3ccco3)c(=O)c21 — higher, 87%
- CCn1c(=O)c2cc(C(=O)N(CCN(C)C)Cc3ccccc3)sc2c2ccccc21 — higher, 77%
- CCn1c(=O)c2cc(C(=O)N(C)c3cc(C)ccc3C)sc2c2ccccc21 — higher, 105%
- CCn1c(=O)c2cc(C(=O)N(C)c3cc(Cl)c(OC)cc3OC)sc2c2ccccc21 — higher, 80%
- N#CC(C#N)=CC1=C(N2CCCC2)CCCC1 — higher, 89%
- Cc1c(-c2nc(-c3ccccc3)no2)nnn1-c1cccc(C(F)(F)F)c1 — higher, 80%
- Cc1ccc(NC(=O)Cn2cc(S(=O)(=O)c3ccccc3)c(=O)c3cc4c(cc32)OCO4)cc1 — higher, 97%
- Cc1ccccc1-c1noc(-c2cc3ccccc3oc2=O)n1 — higher, 85%
- CC1=C(C(N)=O)C(c2cccc(Br)c2)n2nc(SCc3ccccc3)nc2N1 (configuration not stated) — higher, 76%
- O=C(O)CC1CCCC(c2ccccc2)C1=O (configuration not stated) — higher, 91%
- Cc1ccc2c(CC(=O)Nc3c(C(=O)c4ccc(F)cc4)oc4ccccc34)coc2c1 — lower, 60%
- O=S(=O)(c1ccc(F)cc1)N(Cc1nc(-c2ccc(Cl)cc2)no1)C1CCCCC1 — higher, 76%
- Cc1ccc(-c2noc(CN(C3CCCCC3)S(=O)(=O)c3ccc(F)cc3)n2)cc1 — higher, 78%
- Cc1ccc(S(=O)(=O)NCc2nc(-c3cccc(C)c3)no2)cc1 — higher, 100%
- Cc1cccc(-c2noc(CN(C3CCCCC3)S(=O)(=O)c3ccc(F)cc3)n2)c1 — lower, 71%
- COc1ccc(S(=O)(=O)N(C)Cc2nc(-c3cccc(C)c3)no2)cc1 — lower, 51%
- COc1ccc(S(=O)(=O)N(Cc2nc(-c3cccc(C)c3)no2)C2CCCCC2)cc1 — lower, 57%
- COc1ccc(-c2cc(C)no2)cc1S(=O)(=O)N1CCN(c2ccc(C(C)=O)cc2)CC1 — higher, 91%
- CCCN1CCN(C(=O)Cn2c(-c3cccs3)cc3ccccc32)CC1 — higher, 95%
- Cc1cc(C)c2c(=O)[nH]c(SCC(=O)NCCc3ccccc3)nc2n1 — lower, 61%
- CCOc1ccc2nc(N3CCCC(C(=O)NCCc4ccc(SC)cc4)C3)sc2c1 (configuration not stated) — higher, 91%
- CCCN(CCC)CCCNC(=O)C1CCN(c2nc3ccc(CC)cc3s2)CC1 — lower, 54%
- CCOc1ccc2nc(N3CCCC(C(=O)NCCc4ccc(C)cc4)C3)sc2c1 (configuration not stated) — lower, 64%
- CCCCN(C)CCNC(=O)C1CCN(c2nc3ccc(CC)cc3s2)CC1 — lower, 45%
- COc1ccc(CCNC(=O)CSc2cn(CCNC(=O)c3c(F)cccc3F)c3ccccc23)cc1OC — higher, 79%
- COc1cccc(CNC(=O)C2CCCN(S(=O)(=O)N(C)c3ccc(F)cc3)C2)c1OC (configuration not stated) — higher, 87%

With `CCc1ccc(CNC(=O)c2sc3ncccc3c2-n2c(C)ccc2C)cc1` the survival was 0% (active).
For `CC(C)Oc1ccc(CNC(=O)c2sc3ncccc3c2-n2cccc2)cc1`, the survival was 46% (active).
In the case of `Cc1ccc(-c2onc(C)c2C)cc1S(=O)(=O)NCc1ccc(N(C)C)cc1`, the survival is reported as -2% (active).
With `COc1ccc(CCNS(=O)(=O)c2cc(-c3onc(C)c3C)ccc2OC)cc1OC` the survival was -1% (active).
With `Cc1cccc(Cn2c(COc3ccccc3)nc3ccccc32)c1` the survival was -2% (active).
With `Clc1ccc(OCc2nc3ccccc3n2Cc2ccccc2)c(Cl)c1` the survival was 14% (active).
With `Cc1ccc(Cn2c(Cc3ccccc3)nc3ccccc32)cc1` the survival was -1% (active).
`CC(C)(C)c1ccc(Cn2c(Cc3ccccc3)nc3ccccc32)cc1` was tested, and the survival was 0% (active).
`Cc1cccc(Cn2c(Cc3ccccc3)nc3ccccc32)c1` was tested, and the survival was 22% (active).
With `CC(C)c1ccc(Cn2c(COc3ccccc3)nc3ccccc32)cc1` the survival was -1% (active).
`CCn1c(=O)c2cc(C(=O)N(CCCOC(C)C)Cc3ccco3)sc2c2ccccc21` was tested, and the survival was 8% (active).
In the case of `Cc1ccc2[nH]c(=O)c3cc(C(=O)N(CCCOC(C)C)Cc4ccco4)sc3c2c1`, the survival is reported as 56% (active).
`CCn1c(=O)c2cc(C(=O)N(CC(C)C)CC(C)C)sc2c2ccccc21` was tested, and the survival was -4% (active).
With `CCN(Cc1nc(-c2cccc(C)c2)no1)S(=O)(=O)c1ccc(C)cc1` the survival was 43% (active).
`O=S(=O)(c1ccc(F)cc1)N(Cc1nc(-c2ccccc2)no1)C1CCCCC1` was tested, and the survival was 45% (active).
With `Cc1ccc(S(=O)(=O)N(Cc2nc(-c3cccc(C)c3)no2)C2CCCCC2)cc1` the survival was 46% (active).
For `CCOc1ccc2nc(N3CCCC(C(=O)NCCc4ccc(Cl)cc4)C3)sc2c1` (configuration not stated), the survival was 48% (active).
With `CCCN(CCC)CCNC(=O)C1CCN(c2nc3ccc(CC)cc3s2)CC1` the survival was 43% (active).
